The values below come from PubChem BioAssay AID1779 (Sanford-Burnham Center for Chemical Genomics, 2009).

Out of some 290,000 compounds screened, about 160 (0.055%) were called active. The list comes from a sample in which actives are over-represented; it also holds similar structures and randomly drawn compounds. Unmarked numbers belong to inactive results. Cut-off read from the data, not from the text of the source: active = inhibition above about 50%; inactive = the rest.

The test deals with Tyrosine-protein phosphatase non-receptor type 22 (Homo sapiens) (UniProt Q9Y2R2). The test is described as follows: inhibitors of LYP phosphatase, biochemical, fluorescence intensity, uHTS (AID 1779).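 Note: plate controls were vehicle with enzyme for no effect and no enzyme for full effect.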 The following applies: recombinant LYP phosphatase, at 11.5 µM, stronger effect = higher value.
Tyrosine-protein phosphatase non-receptor type 22 (Homo sapiens), sequence (Q9Y2R2 whole entry, looked up): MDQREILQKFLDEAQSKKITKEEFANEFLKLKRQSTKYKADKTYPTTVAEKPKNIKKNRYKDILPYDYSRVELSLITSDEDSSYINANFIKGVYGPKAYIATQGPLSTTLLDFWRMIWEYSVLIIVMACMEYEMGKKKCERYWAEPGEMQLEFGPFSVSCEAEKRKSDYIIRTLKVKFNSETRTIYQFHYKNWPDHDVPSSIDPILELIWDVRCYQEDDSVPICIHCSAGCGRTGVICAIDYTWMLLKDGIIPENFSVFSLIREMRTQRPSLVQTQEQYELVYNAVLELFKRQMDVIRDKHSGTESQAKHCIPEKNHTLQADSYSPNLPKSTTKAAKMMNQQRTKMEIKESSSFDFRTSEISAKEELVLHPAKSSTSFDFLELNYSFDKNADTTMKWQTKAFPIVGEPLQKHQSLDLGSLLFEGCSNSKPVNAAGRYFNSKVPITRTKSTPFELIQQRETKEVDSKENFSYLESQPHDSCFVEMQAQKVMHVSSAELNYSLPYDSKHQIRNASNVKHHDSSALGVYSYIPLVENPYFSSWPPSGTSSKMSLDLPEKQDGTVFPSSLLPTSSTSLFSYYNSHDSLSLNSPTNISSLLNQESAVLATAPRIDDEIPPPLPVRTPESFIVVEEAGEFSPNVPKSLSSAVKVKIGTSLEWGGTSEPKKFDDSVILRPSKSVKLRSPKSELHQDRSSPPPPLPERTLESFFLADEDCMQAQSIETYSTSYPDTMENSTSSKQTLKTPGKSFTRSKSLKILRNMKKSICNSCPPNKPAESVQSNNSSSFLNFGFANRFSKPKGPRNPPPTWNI
For the compound `COc1cc2c(C#N)c(N3CCCC3)nc(N)c2c(N)n1`, the inhibition is -2.4%.

On to `COC(=O)C(C(=O)NCC1CCCO1)C1CCCCCC1` (stereo not given), for which the inhibition is 86.6% (active).

Take `Cc1cc(NC(=O)Nc2ccc(Cl)cc2)no1`: the inhibition is -8.1%.

Consider `COc1ccccc1CNC(=O)CCC(=O)N1CCOc2ccc(C)cc21`, for which the inhibition is -4.7%.

As for `COc1cc(C2SCC(=O)N2CCCN(C)C)cc(OC)c1OC` (stereo not given), the inhibition was -6.3%.

Turning to `Cc1ccccc1Cc1c(C)nc2ncnn2c1C`, the inhibition is -9%.

Regarding `C=CCN(CC=C)C(=S)NC(=O)/C=C/c1ccccc1`, the inhibition was 2.6%.

With `O=C(O)CCN1C(=O)/C(=C/c2ccc(-c3nc4ccccc4s3)o2)SC1=S`, the inhibition is 14.6%.

For the compound `CCOC(=O)C(C(=O)NCC1CCCO1)C1CCCCC1` (stereo not given), the inhibition is -4.2%.

Turning to `CC1Cc2ccccc2N1CC(=O)Nc1cccc(S(N)(=O)=O)c1` (stereo not given), the inhibition was 52.1% (active).

Turning to `CC(=Nc1ccccc1)c1sc2ccccc2c1O`, the inhibition is 2%.

In the case of `Cc1nnc(SCC(=O)NC(=O)Nc2ccc3c(c2)OCCO3)n1N`, the inhibition is -13%.

For the compound `O=C(COc1ccc(/C=N/NC(=O)c2ccc(O)cc2)cc1)Nc1cccc([N+](=O)[O-])c1`, the inhibition was 56.7% (active).

Turning to `COc1ccc(COc2ccc(S(=O)(=O)N3CCCC3)cc2C(N)=O)cc1F`, the inhibition is -6%.

With `COc1cc(/C=N\NC(=O)c2ccc(-c3ccccc3)cc2)ccc1OCC(N)=O`, the inhibition is 3.2%.

Turning to `CCOC(=O)c1cc(-c2ccccc2)sc1NC(=S)Nc1cccc(C)n1`, the inhibition is 5.7%.

Turning to `COc1ccc(Cc2nnc(NC(=O)c3ccccc3F)s2)cc1`, the inhibition was -0.8%.

On to `CC1=NN(C(=O)c2ccc(Cn3cc([N+](=O)[O-])cn3)cc2)C(O)(C(F)(F)F)C1` (stereo not given), for which the inhibition was -3.4%.

`N#CCN(CC#N)C(=O)C1c2ccccc2Oc2ccccc21`: the inhibition is -3.9%.

In the case of `Cc1ccccc1Cn1cc(NC(=O)c2cc(-c3ccco3)on2)cn1`, the inhibition is -0.1%.

For `CC(C)C(OC(=O)c1cc2occc2n1C)C(=O)NCc1ccc2c(c1)OCO2` (stereo not given), the inhibition was 3.8%.

Turning to `CCn1c(SCC(=O)N/N=C(/C)c2ccncc2)nc2ccccc21`, the inhibition is -6.6%.

For the compound `COC(=O)CSCC(=O)Nc1nnc(-c2cccc(C)c2)s1`, the inhibition was 5%.

In the case of `COc1ccc(NC(=O)CN2C(=O)/C(=C3\SC(=S)N(CCC(=O)O)C3=O)c3ccccc32)cc1`, the inhibition is 69.2% (active).

In the case of `CCOc1ccc(C(=O)Nc2ccc(Cl)cn2)cc1Cl`, the inhibition is 80.4% (active).

For the compound `CCOC(=O)C1CCN(C(=O)Nc2ccc3nc(C)c(C)nc3c2)CC1`, the inhibition was -2.2%.

For `O=C(OC1CCOC1=O)c1cccc(S(=O)(=O)N2CCc3ccccc3C2)c1` (stereo not given), the inhibition was -8.2%.

On to `CC(C)=NOCc1ccc(-c2cn([C@@H]3COC[C@H]3O)nn2)cc1`, for which the inhibition is -2.9%.

Regarding `COCCN(C(=O)c1csnn1)C(C(=O)NC1CCCCC1)c1ccc(C)cc1` (stereo not given), the inhibition was -9.2%.

Turning to `O=C(NNC(=O)c1cccc(Br)c1)C(=O)N1CCCCC1`, the inhibition was 60% (active).

The term inhibition denotes the relative decrease from the control value, in per cent.
